# Test results from PubChem BioAssay (NCI).
# This is part of a sample that, as a whole, favours compounds with a hit. Of some 83,000 tested, about 20% had one in any assay.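 For each line, cells grew in 96-well plates with the test compound present at a single concentration for 48 hours.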 Values without a mark were called inactive. Activity calls are given as the source filed them. Rule for the calls: active = growth percent below 10; inactive = the rest.
# System: UO-31 renal
# Test: NCI-60 one-dose screen, 48 h (100 = growth as untreated, 0 = no growth, -100 = all killed)
# Settings: 10 µM unless noted
row,SMILES,growth
1,N#Cc1cccc(CN2CCC3=C(C2)C(=O)N(Cc2ccc(Cl)cc2)C2=NCCN23)c1,35.5%
2,COc1ccc(Oc2ccc(/C=N/NC(=O)CSc3nc4ccccc4c(=O)n3-c3ccc(Cl)cc3)cc2)cc1,47.7%
3,O=C(NNc1nc2cc(F)c(F)cc2n2c(CN3CC4CNCC4C3)ccc12)c1ncccn1 (stereo not drawn),13.6%
4,COc1cc(/C=C2\C(=O)Nc3cc(Cl)ccc32)ccc1OCc1ccc(F)cc1,79.8%
5,C#CCOc1ccc(/C=N\Nc2nc(-c3ccc(C)cc3)cs2)cc1OC,78.3%
6,C=CCOc1cccc(/C=C2\SC(=S)N(C3CC(=O)N(c4ccc(Br)cc4)C3=O)C2=O)c1 (stereo not drawn),89.6%
7,COc1ccc(S(=O)(=O)NCCCNc2nccc(-c3[nH]c(-c4ccccc4)nc3-c3ccc(Cl)c(O)c3)n2)cc1,116%
8,CCn1c2ccccc2c2cc(-n3nncc3-c3ccccc3)ccc21,36.8%
9,N#Cc1cccc(CN2CCC3=C(C2)C(=O)N(Cc2ccc(Cl)cc2)C2=NCCCN23)c1,37.4%
10,COc1ccc(COc2ccc(/C=C3\C(=O)Nc4ccccc43)cc2OC)cc1,80.4%
11,O=C(NNc1nc2cc(F)ccc2n2c(CN3CC4CNCC4C3)ccc12)c1cnccn1 (stereo not drawn),19.7%
12,COc1ccc2[nH]cc(-c3csc4nc(-c5ccccc5)cn34)c2c1,33.2%
13,COC(=O)C[Se]C(=O)Cc1c(C)n(C(=O)c2ccc(Cl)cc2)c2ccc(OC)cc12,9.87% (active)
